Source: PubChem BioAssay AID1745849 (National Center for Advancing Translational Sciences (NCATS), 2022)
Among all 2,100 compounds or so, about 320 (15%) were called active. Inconclusive results (about 52%) are left out. The list shows a part of the results. Values without a mark were called inactive. Calls follow the shape of the dose curve; as a rule, active = well fitted cell-killing curve with a large enough effect; inconclusive = small, poorly fitted or top-dose-only effect, or effect the other way; inactive = flat fitted curve, though single readings scatter.

Experiment: Viability Counterscreen for CMV-Luciferase Assay of Inhibitors of ATXN expression; also: nearly all actives have a fitted effect of over 55% in size
Details: HEK-293 CMV-luciferase cells viability, protease fluorescence, 24 h; activity change, negative = cytotoxicity: at the top concentration
Procedure, shortened: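 Luminescence read-out: SteadyGlo added, 5 min RT, measured in CMV-luciferase HEK-293 cells after 24 hr compound treatment (several concentrations). Viability counterscreen: 25 uM Gly-Phe-7-amino-4-trifluoromethylcoumarin, 30 min at 37 degree C, fluorescence ex 405/em 540 nm.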
% is scaled to controls: 0 for no effect and ±100 for the full control effect; potency is read from the fitted curve at half-maximal effect.

| SMILES | activity change, negative = cytotoxicity | Potency |
| --- | --- | --- |
| CC1CCCCN1S(=O)(=O)c1ccc(C(=O)Nc2nnc(-c3ccccc3Cl)o2)cc1 (stereo not given) | -13.6% |  |
| CCCc1cc(NCc2ccccn2)n2nc(C)c(-c3ccccc3)c2n1 | -18.3% |  |
| CCN(CC)C(=O)C1=C(C)N(CCC2=CCCCC2)C(=O)C(CC(=O)NC(c2ccccc2)c2ccccc2)C1 (stereo not given) | -26.1% |  |
| O=C(NC(c1ccccc1)c1ccc2ccccc2n1)C1CCN(CCOc2ccc(Cl)cc2Cl)CC1 (stereo not given) |  | 17.8 µM (active) |
| Cc1cc(N2CCN(Cc3nc(-c4ccc(Cl)cc4)oc3C)CC2)cc(C)n1 | -23.3% [at 57.5 µM] |  |
| COc1ccc(CNCCC(c2ccc(OC(C)C)cc2)c2ccccc2OC)cc1 (stereo not given) | -17% |  |
| Oc1c(C(Nc2ccccn2)c2cccnc2)cc(Cl)c2cccnc12 (stereo not given) | 20.9% [at 57.5 µM] |  |
| CC(=O)c1sc(C(C)(C)C)cc1NC(=O)/C=C/C(=O)O | -3.54% [at 57.5 µM] |  |
| CCC1=C(CC2NCCc3ccccc32)CC2c3cc(OC)c(OC)cc3CCN2C1 (stereo not given) |  | 10 µM (active) |
| CC(=O)Nc1ccc(Nc2c3ccccc3nc3ccccc23)cc1 |  | 8.91 µM (active) |
| O=C(N/N=C/c1cc(Cl)cc([N+](=O)[O-])c1O)c1cccc(S(=O)(=O)N2CCOCC2)c1 | -29.7% |  |
| O=C(Nc1ccc(Cc2ccncc2)cc1)c1ccc(S(=O)(=O)N2CCCC2)cc1 | -23.7% [at 57.5 µM] |  |
| COc1ccc(CNC(=O)c2ccc(-c3cccnc3)c3ccoc23)cc1OC | -3.64% [at 57.5 µM] |  |
| Cc1ccc(NC(=O)CCC(=O)c2cc(C)sc2C)nc1 | -25.1% [at 57.5 µM] |  |
| COC(=O)c1ccc(N2CCOCC2)c(NC(=O)Nc2cccc(OC)c2)c1 | 7.26% |  |
| Cc1nc2cc(NC(=O)CSc3nc4c(C)cccc4cc3C#N)ccc2s1 | -1.01% [at 57.5 µM] |  |
| Cc1cc(C)n(-c2ccc(C(=O)N3CCN(S(=O)(=O)c4cccc(Br)c4)CC3)cc2)n1 | 3.92% |  |
| COc1ccccc1/C=C/C(=O)OCC(=O)Nc1ccc(Cl)cn1 | -27.1% [at 57.5 µM] |  |
| COCCCNC1=C(Cl)C(=O)c2ccccc2C1=O |  | 25.1 µM (active) |
| COc1cc(OC)c(C(=O)C=Cc2ccc(OC)c(OC)c2)c(OC)c1 |  | 20 µM (active) |
| Oc1[nH]c2ccc(Br)cc2c1N=NC(=S)N1CCOCC1 |  | 1.12 µM (active) |
| O=S(=O)(c1ccc2c(c1)OCCO2)N1CCC(c2nc3ccc(Cl)cc3[nH]2)CC1 | -13.8% |  |
| O=C(Nc1ccc(NC(=O)c2ccc(Cl)cc2Cl)cc1)c1cccs1 | -25.7% [at 57.5 µM] |  |
| CCCc1nc2c(c(=O)c3ccccc3n2C)c(=O)n1C1CCCCCC1 |  | 20 µM (active) |
| CCc1ccc(C(O)c2ncc(-c3cccc(C(F)(F)F)c3)[nH]2)cc1 (stereo not given) | -1.52% [at 57.5 µM] |  |

| SMILES | activity change, negative = cytotoxicity | Potency |
| --- | --- | --- |
| COc1cc(OC)cc(-c2cc3nc(C)c(CCC(=O)O)c(C)n3n2)c1 | -23.2% [at 57.5 µM] |  |
| CCCC(=O)OC/C(O)=C(\C#N)c1nc2ccccc2[nH]1 | -7.86% |  |
| O=C(CNC(=O)c1cccc(F)c1)N/N=C/c1cc(Br)ccc1OC(=O)/C=C/c1ccco1 | 13.1% [at 57.5 µM] |  |
| CCOC(=O)c1c(C)nn(-c2ccc(NC(=O)/C=C/C(=O)O)cc2)c1C | -16.6% [at 57.5 µM] |  |
| Cc1ccc2nc(NC(=O)CSCC(=O)OCC(=O)c3ccc(Br)cc3)sc2c1 | 16.3% [at 57.5 µM] |  |
| O=C(CNC(=O)c1ccco1)N/N=C/c1cc(Br)ccc1O | -12.2% [at 57.5 µM] |  |
| CCCC(=O)Nc1ccc2nc(SCC(=O)N3CCCC3)sc2c1 | 10.3% [at 57.5 µM] |  |
| O=C(N/N=C1\CCCc2c1[nH]c1ccc(Cl)cc21)c1ccncc1 | 8.93% [at 57.5 µM] |  |
| OCCN1CCN(C2CCC(c3ccc(F)cc3)c3ccc(F)cc32)CC1 (stereo not given) | -5.95% [at 57.5 µM] |  |
| C[C@@H]1CC=C[C@@H]2[C@H]1C(=O)N(Cc1ccccc1)[C@H]2c1ccccc1Br | 2.07% [at 57.5 µM] |  |
| CN1CCC(N(C)C(=O)c2ccc(Cl)c(S(=O)(=O)N3CCc4ccccc43)c2)CC1 | -12.2% [at 57.5 µM] |  |
| COc1ccc(-c2csc3ncnc(Sc4nnnn4C)c23)cc1 | -27.4% |  |
| COc1ccc(CCCNC(=O)C2Cc3c(-c4cccc(NC(C)=O)c4)ccnc3O2)cc1 (stereo not given) | -5.64% |  |
| COc1cccc2c1C(=N)c1c(O)c3c(c(O)c1C2=O)CC(O)(C(C)=O)CC3OC1CC(N)C(O)C(C)O1 (stereo not given) |  | 1.26 µM (active) |
| Cc1c(C(=O)NCc2ccc(C(F)(F)F)cc2)sc(=O)n1Cc1cccc(F)c1 | 12% [at 57.5 µM] |  |
| CCn1c(-c2ccc(C)cc2)nn(CC(=O)NCCc2ccccc2)c1=S | -11.3% |  |
| OC[C@@H]1CN(Cc2ccncc2)C[C@H](n2cnc3c(N4CCN(c5ccccc5)CC4)ncnc32)O1 | -2.73% |  |
| N=c1ccn(CC(=O)c2ccc(-c3ccccc3)cc2)cc1 | -17.4% |  |
| Fc1ccc(Nc2nnc(C(F)(F)F)s2)cc1Cl |  | 28.2 µM (active) |
| COc1ccccc1-n1c(-c2ccccc2)c[n+]2c1CCc1ccccc1-2 |  | 10 µM (active) |
| CC(=O)NC(c1ccco1)c1ccc2cccnc2c1O (stereo not given) | -22.3% |  |
| CC[C@]12c3[nH]c4ccc(Cl)cc4c3CCN1C(=O)[C@@H](CC(=O)NCC13CC4CC(CC(C4)C1)C3)C[C@@H]2C(=O)N1CCN(C(=O)c2ccco2)CC1 |  | 3.16 µM (active) |
| CCOC(=O)N1CCN(c2ccnc3cc(Cl)ccc23)CC1 | 13.1% |  |
| CCn1c2ccccc2c2cc(NC(=O)COC(=O)Cc3cn4ccsc4n3)ccc21 | 1.78% |  |
| COc1ccc(NC(C)C(=O)N/N=C/c2c(O)ccc3ccccc23)cc1 (stereo not given) |  | 8.91 µM (active) |

| SMILES | activity change, negative = cytotoxicity | Potency |
| --- | --- | --- |
| Cc1ccccc1NC(=O)CSc1n[nH]c(-c2ccccn2)n1 |  | 20 µM (active) |
| Cc1cc(C(=O)CN2C(=O)c3ccccc3S2(=O)=O)c(C)n1CC1CCCO1 (stereo not given) | 7.21% [at 57.5 µM] |  |
| CCOC(=O)[C@H]1[C@H]2COc3ccc(OC)cc3[C@@H]2N2C(=O)c3cc(OC)c(OC)cc3NC(=O)[C@@]12C | -12.3% |  |
| Cc1cc(OCc2nc(N)nc(N)c2-c2ccc(Cl)c(Cl)c2)ccc1[N+](=O)[O-] | -24.9% |  |
| COc1ccc(/C=C/C(=O)Nc2cccc(S(=O)(=O)N3CCCC3)c2)cc1OC | 17.8% |  |
| O=C(Nc1ccc(NC(=O)c2cccs2)cc1)c1ccc2c(c1)OCO2 | -1.89% |  |
| Fc1ccc2[nH]c3c(N4CCSCC4)ncnc3c2c1 |  | 17.8 µM (active) |
| OC(c1ccccc1)(c1nc(-c2ccc3ccccc3c2)cs1)C(F)(F)F (stereo not given) | 11% |  |
| CCn1c2ccccc2c2cc(/C=C(/C#N)C(N)=S)ccc21 | -29.2% |  |
| CCN(CC)CCNC(=O)c1ccc(NC(=O)Cc2cccc3ccccc23)cc1 | -15.6% |  |
| CCN(CC)CCNC(=O)c1ccc(NC(=O)c2ccccc2-c2ccc(C(F)(F)F)cc2)cc1 | -22.9% [at 57.5 µM] |  |
| CCCCC(=O)NNC(=S)NC(=O)c1ccc(C)cc1 | -18.1% |  |
| Cn1c(S(=O)(=O)c2ccc([N+](=O)[O-])cc2)nc(Br)c1Br | -1.8% |  |
| CCN1CCS/C1=C\C=C\C1=[N+](CC)CCS1 |  | 15.8 µM (active) |
| COc1cccc(/C=N/n2c(N)c(S(=O)(=O)c3cccs3)c3nc4ccccc4nc32)c1OC |  | 14.1 µM (active) |
| CC1CC2(C)Oc3ccccc3CC2C(C)C1CNCCCN(C)C (stereo not given) |  | 35.5 µM (active) |
| CC(C)(C)OC(=O)CNC(=O)c1[nH]cnc1C(=O)Nc1ccc(CNC(=O)OC(C)(C)C)cc1 | -25.6% [at 57.5 µM] |  |
| Cc1ccc(NC(=O)CSc2ccc(Br)cc2)cc1S(=O)(=O)N1CCOCC1 | -20.3% [at 57.5 µM] |  |
| CC(Nc1ccccc1CO)C(=O)Nc1cccc(Cl)c1Cl (stereo not given) | -16.1% [at 57.5 µM] |  |
| CCOC(=O)/C=C/C(=O)Nc1ccc(Oc2ccccc2)cc1 | -13.1% |  |
| CCCC(=O)NC(c1ccc(OC)cc1)c1c(O)ccc2ccccc12 (stereo not given) |  | 10 µM (active) |
| COc1ccc(CNC(=O)Nc2nc(C(N)Cc3ccc(Cl)cc3)cs2)cc1 (stereo not given) |  | 22.4 µM (active) |
| COc1cc(-c2nnc(SCC(=O)N(Cc3ccccc3)C(C)(C)C)o2)cc(OC)c1OC | -7.89% |  |
| CC[C@]12c3[nH]c4ccc(Cl)cc4c3CCN1C(=O)[C@@H](CC(=O)NCC13CC4CC(CC(C4)C1)C3)C[C@@H]2C(=O)N1CCN(C(=O)C2CC2)CC1 |  | 22.4 µM (active) |
| CCC(=O)OC1(C(C)=O)CCC2C3CCC4=CC(=O)CCC4(C)C3CCC21C (stereo not given) | -2.45% [at 57.5 µM] |  |

| SMILES | activity change, negative = cytotoxicity | Potency |
| --- | --- | --- |
| [O-][n+]1onc2c1CCc1c-2nn(-c2ccccc2Cl)[n+]1[O-] |  | 25.1 µM (active) |
| CC1CC(C)CN(CCCNC(=O)c2cc3c(s2)-c2ccccc2OC3)C1 (stereo not given) | -13.8% |  |
| CC1(C)Cc2c(ccc3ccccc23)C2=C(C(=O)N3CCCC3)C(=O)C(=O)N21 | 11.3% [at 57.5 µM] |  |
| O=C(NCc1ccccc1C(F)(F)F)c1cccc2c1C(=O)c1ccc(N3CCC(N4CCCCC4)CC3)cc1S2(=O)=O | -2.76% |  |
| CC(=O)c1ccc(S(=O)(=O)N2CCN(CCOc3ccc(Br)cc3)CC2)cc1 | -20.8% |  |
| CC(=O)c1ccc(C(=O)Nc2nnc(-c3ccc(Cl)cc3)o2)cc1 | -18.4% |  |
| O=C(Nc1cccc2ccccc12)OC1C=CS(=O)(=O)C1 (stereo not given) | -14.6% |  |
| Nc1ccc2c(c1)OC1(CCCC1)O2 | -18% |  |
| CCCC1CCC(c2ccc(C(=O)NN)cc2)CC1 (stereo not given) | 6.52% |  |
| O=C(N/N=C/c1cc([N+](=O)[O-])ccc1O)c1cc(-c2ccccc2)nc2ccccc12 |  | 2.51 µM (active) |
| CC(=O)c1ccc(N2CCN(CC(O)COC(c3ccccc3)c3ccccc3)CC2)cc1 (stereo not given) | -1.22% |  |
| COc1ccc(-n2nc(C(=O)NCC(=O)Nc3cccc(Cl)c3)c3ccccc3c2=O)cc1OC | -8.61% [at 57.5 µM] |  |
| CCCOCc1ccc(O)c2ncccc12 | -7.03% [at 57.5 µM] |  |
| O=C(CN1c2cccc3cccc(c23)S1(=O)=O)NCc1ccc(Cl)cc1 | 1.66% |  |
| CSc1sc(-c2nnc(SCC(=O)Nc3ccc(Cl)cc3)n2C)c2c1C=CCC2 | -1.3% |  |
| CCOC(=O)c1ccc(NC(=O)c2nc[nH]c2C(=O)N[C@H](C)c2ccccc2)cc1 | 10.5% |  |
| NNc1ncnc2sc3c(c12)CCC3 | -10.3% [at 57.5 µM] |  |
| COc1cccc(-c2cc3nc(-c4ccccc4)cc(N4CCN(C(=O)c5ccoc5)CC4)n3n2)c1 | -24.5% |  |
| COc1cccc(/C=N/NC(=O)c2ccc(-c3ccccc3)cc2)c1O | -14.8% [at 57.5 µM] |  |
| COc1cc(C(=O)O/N=C(\N)Cc2ccc([N+](=O)[O-])cc2)cc(OC)c1OC |  | 3.16 µM (active) |
| O=C(N/N=C/c1ccccc1O)c1cccc(C(F)(F)F)c1 | -7.41% |  |
| COc1ccc(O)c(/C=N/NC(=O)c2ccc(OCc3cccc(Br)c3)cc2)c1 | -22.1% |  |
| Cn1c(CCc2nc3ccccc3[nH]2)nnc1SCC#N | 15.7% [at 57.5 µM] |  |
| Cc1cc(C)cc(OCC(=O)NNC(=S)NC(=O)C2CC2)c1 | -23.3% |  |
| CC(C)(O)C#Cc1ccc([C@@H]2C[C@H]3CN(c4ccccc4)C(=O)[C@]34CCCN24)s1 |  | 11.2 µM (active) |
